Assay [1] is described as follows: reducers of endogenous Her2 protein level, primary screen, SKBR3 breast tumor cells, AlphaScreen, ATP viability (AID 461).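 For Her2 level: lower value means less Her2 protein in the cells.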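 For viability: percent of carrier control wells set as 100% viability.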 The following applies: 18-24 h, measured here: SKBR3 viability, ATP luminescence, at 10 µM. A general note: In Alpha technology, singlet oxygen from a donor bead excites a nearby acceptor bead.
The target of assay [2] is Receptor tyrosine-protein kinase erbB-2 (Homo sapiens) (UniProt P04626). The description is as above. The following applies: 18-24 h, at 10 µM, stronger effect = lower value.
The nature of assay [3]: SK-BR-3 cell growth inhibitors, pilot screen, 24 h, human (AID 572;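 active = viability at or below 10% of carrier control in both of two separate runs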;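 note: compound exposure lasted between 18 and 24 h rather than exactly 24 h; 100% = carrier-treated control wells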). The following applies: SK-BR-3 viability, CellTiter-Glo luminescence, at 10 µM, stronger effect = lower value.
A short description of assay [4]: HUVEC growth inhibition – cell-based, human, primary screen (AID 575;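 active = viability at or below 30% in both replicate assays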;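 note: 100% = median of untreated cell wells with 0.1% DMSO on each plate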). The following applies: HUVEC proliferation, CellTiter-Glo luminescence, 72 h; at 10 µM; stronger effect = lower value. In general terms: Cellular ATP, detected with luciferase, serves as a proxy for viable cell number.
Assay [5] can be described thus: growth inhibitors of H69AR lung tumor, primary screen, human, duplicate replicates (AID 580;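 active = viability at or under a set limit in both replicates, limit being median viability minus 3 SD, cut at about 48% in these data, passing the limit was not always enough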;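 note: 100% = mean luminescence of untreated wells and 0% = no signal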). The following applies: H69AR lung tumor cells viability, ATP luminescence, 72 h; at 10 µM; stronger effect = lower value.
Assay [6] is described as follows: reversal of MRP1-mediated doxorubicin resistance, pilot screen, H69AR cells, doxorubicin co-treatment (AID 601;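 active = viability loss from added drug above about 55%, and viability with drug at most 40%, in both replicates, limit read from the data, passing the limit was not always enough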). The following applies: CellTiter-Glo, 72 h, at 10 µM; for differential viability (reversal): stronger effect = higher value.
Assay [7] is described as follows: 384-well plate pilot, post-Golgi transport modulator project, inhibition of yeast transport mutant growth (AID 636; in the data active = inhibition above about 31%). The following applies: absorbance 615 nm, about 18 h, stronger effect = higher value.
Assay [8] in a line: growth suppression of yeast trafficking mutant, preliminary HTS, modulators of trafficking downstream of Golgi apparatus project, 1536-format plate, OD 615 nm (AID 637; in the data active = inhibition above about 30%). The following applies: yeast transport mutant growth, absorbance 615 nm, 18 h; stronger effect = higher value.
Assay [9] in a line: OD615 S. cerevisiae growth inhibition, permissive medium, pilot counter-assay, permissive growth control for S. cerevisiae lifespan shortening project (AID 705;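 active = growth inhibition above 25% in both replicates, a cutoff set 3 SD above the mean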). The following applies: OD615, 24 h, at 10 µM, stronger effect = higher value.
A short description of assay [10]: Restrictive medium S. cerevisiae growth inhibition, OD615, pilot screen of yeast lifespan reduction project, restrictive growth control (AID 706;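 active = growth inhibition above a set limit, 3 SD over mean compound inhibition, in both replicates, cut at about 43% in these data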;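 note: modified DeaD lifespan yeast strain shifted to restrictive glucose medium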). The following applies: OD615, 48 h, at 10 µM, stronger effect = higher value.
The nature of assay [11]: viability gain of MRP-1-high H69AR cells under doxorubicin, pilot screen, MRP-1 activator project, CellTiter-Glo, duplicate (AID 807;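 active = viability increase at or above a cutoff of the median across tested compounds plus 3 SD, cut at about 8.5% in these data, passing the limit was not always enough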;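 note: compound pretreatment 18-22 h then 72 h combined with doxorubicin; 0% = doxorubicin alone and 100% = vehicle without doxorubicin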). The following applies: H69AR viability with doxorubicin, CellTiter-Glo luminescence; at 10 µM; stronger effect = higher value.
The nature of assay [12]: growth suppression of beta-catenin knockout HCT116, pilot screen, human colon tumor cells (AID 823;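 active = cell viability at or below a set limit in both duplicate runs, the limit being the all-compound median minus 4 SD, cut at about 23% in these data, passing the limit was not always enough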;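 note: 0% = wells killed by 20 µM Hyamine and 100% = untreated DMSO cell wells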). The following applies: CellTiter-Glo, 60 h, at 10 µM, stronger effect = lower value.
A short description of assay [13]: growth suppression of PTEN-deleted HCT116, pilot screen, cell-based, HCT116 clonal line, CellTiter-Glo (AID 824;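 active = viability at or below 27.92% in each of two runs, the all-compound median minus 4 SD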;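 note: 0% = 20 µM Hyamine control and 100% = vehicle cell control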). The following applies: 60 h, at 10 µM, stronger effect = lower value.
The nature of assay [14]: inhibitors of the yeast RAM network, pilot screen, dse1pr::URA3 reporter, 5-FOA selection (AID 869;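 active = inhibition over a set limit, the all-compound mean plus 3 SD, in both replicate runs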;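 note: 0% = DMSO wells with no growth and 100% = 10 µM 1-NA-PP1 with full growth; RAM network block rescues cells from 5-FOA so hits raise OD615 growth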). The following applies: S. cerevisiae dse1pr::URA3 5-FOA growth, OD615, 2 d; at 10 µM; stronger effect = higher value; strain carries analog-sensitive mutant Cbk1 kinase.
Assay [15] is described as follows: RAM signaling pathway blockade in yeast – S. cerevisiae, Pdr1DBD-CYC8 efflux-inhibited sensitized strain, primary screen (AID 1298;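 active = RAM network inhibition above 8.4% in each of two replicates, 3 SD over the compound average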;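 note: 0% = DMSO untreated cells without growth and 100% = 10 µM 1-NA-PP1 full growth; higher means more yeast growth rescued from 5-FOA killing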). The following applies: S. cerevisiae cbk1-as DSE1-URA3 strain, 5-FOA growth OD615, 2 d; at 50 µM; stronger effect = higher value.
[16] abbreviates: H69AR cells + 2 uM doxorubicin, measured here: viability with 2 uM doxorubicin, stronger effect = lower value.
Setting [17] is: H69AR cells, compound alone cytotoxicity.

Results filed as inconclusive are left out. The source made the active and inactive calls.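 Rule for the calls, unless noted: active = Her2 level under about 52% in both replicate screens, with viability over 70% of control (limit read from the data); inconclusive = Her2 under the limit in one screen only, or viability under 70%; inactive = Her2 level above the set limit.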

As usually defined, the viability is a read-out of living cells in per cent, often relative to untreated cells. One may read the inhibition as the change of the read-out against control, counted positive when it falls.

Sequence of Receptor tyrosine-protein kinase erbB-2 (Homo sapiens) (P04626 whole entry, looked up): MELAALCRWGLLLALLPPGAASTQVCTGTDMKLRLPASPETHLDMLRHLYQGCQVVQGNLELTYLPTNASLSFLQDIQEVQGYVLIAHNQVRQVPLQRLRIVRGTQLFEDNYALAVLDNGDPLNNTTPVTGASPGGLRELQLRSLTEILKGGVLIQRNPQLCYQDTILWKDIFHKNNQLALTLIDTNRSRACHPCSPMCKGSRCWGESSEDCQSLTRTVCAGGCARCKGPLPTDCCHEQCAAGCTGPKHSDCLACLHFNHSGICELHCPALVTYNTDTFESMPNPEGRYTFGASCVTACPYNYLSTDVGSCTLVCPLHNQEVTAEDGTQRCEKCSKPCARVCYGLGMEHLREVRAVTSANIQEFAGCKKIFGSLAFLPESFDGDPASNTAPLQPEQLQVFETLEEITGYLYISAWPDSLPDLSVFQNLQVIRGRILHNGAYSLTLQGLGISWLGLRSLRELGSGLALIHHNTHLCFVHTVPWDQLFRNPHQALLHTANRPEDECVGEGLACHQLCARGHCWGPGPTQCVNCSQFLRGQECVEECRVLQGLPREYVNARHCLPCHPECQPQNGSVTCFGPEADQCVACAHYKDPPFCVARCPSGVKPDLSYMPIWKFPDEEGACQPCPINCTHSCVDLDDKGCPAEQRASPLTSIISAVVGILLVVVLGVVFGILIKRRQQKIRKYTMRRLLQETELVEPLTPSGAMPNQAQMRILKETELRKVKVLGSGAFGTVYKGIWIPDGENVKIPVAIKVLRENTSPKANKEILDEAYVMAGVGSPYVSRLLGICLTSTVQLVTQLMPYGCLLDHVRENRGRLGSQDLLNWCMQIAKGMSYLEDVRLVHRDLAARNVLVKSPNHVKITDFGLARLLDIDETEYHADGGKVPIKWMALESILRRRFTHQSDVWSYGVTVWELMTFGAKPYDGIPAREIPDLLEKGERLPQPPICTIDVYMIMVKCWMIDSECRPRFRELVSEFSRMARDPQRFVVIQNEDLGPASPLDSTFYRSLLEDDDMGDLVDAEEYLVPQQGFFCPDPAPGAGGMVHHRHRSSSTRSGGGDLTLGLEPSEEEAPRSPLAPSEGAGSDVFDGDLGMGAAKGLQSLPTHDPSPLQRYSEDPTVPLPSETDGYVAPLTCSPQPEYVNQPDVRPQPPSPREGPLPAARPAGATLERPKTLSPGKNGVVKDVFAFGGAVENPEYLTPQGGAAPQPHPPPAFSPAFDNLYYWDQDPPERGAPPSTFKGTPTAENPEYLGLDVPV

As to `CCCCN(CCCC)CCn1cnc2c([nH]c3ccc(OC)cc32)c1=O`, the viability in assay [1] was 76%; in [3] it was 76% (inactive); in assay [4], 121% (inactive); in assay [5], 80.2% (inactive); in assay [6] (setting [16]) it was 92.9%; in [6] (setting [17]), 80.2%. Besides, the viability was 82.8% (inactive) in assay [12] and 86.2% (inactive) in assay [13]. In addition, the Her2 level in [2] was 90.5% (inactive). In assay [6] (H69AR cells + 2 uM doxorubicin), the differential viability (reversal) was -12.8% (inactive). Moreover, the inhibition in assay [7] is -1.67% (inactive); in [8], 2.17% (inactive); in assay [14] it was 0.545% (inactive). The growth inhibition in [9] is -6.29% (inactive); in [10], 3.9% (inactive). The viability increase in [11] was -3.78% (inactive). In addition, the RAM network inhibition in [15] was 2.03% (inactive).

Regarding `O=C(C1CCN(c2nnc(-n3cccc3)s2)CC1)N1CCOCC1`, the viability in assay [1] was 84%; in assay [3], 84% (inactive); in [4] it was 86.2% (inactive); in assay [5] it was 87.5% (inactive); in [6] (setting [16]), 87.3%; in assay [6] (setting [17]), 87.5%. Besides, the viability in assay [12] is 101% (inactive); in [13], 96.7% (inactive). Further, the Her2 level in [2] is 80% (inactive). Besides, the differential viability (reversal) in [6] (H69AR cells + 2 uM doxorubicin) is 0.17% (inactive). In addition, the inhibition was -5.2% (inactive) in [7], -1.67% (inactive) in assay [8] and 1.83% (inactive) in assay [14]. Further, the growth inhibition is -0.63% (inactive) in [9] and -1.73% (inactive) in assay [10]. In addition, the viability increase in assay [11] is 0.27% (inactive). Besides, in assay [15], the RAM network inhibition was 6.37% (inactive).

As for `COc1cccc(C(=O)OCn2nnc3ccccc3c2=O)c1OC`, the viability is 85.5% in assay [1]; 85.5% (inactive) in assay [3]; 97.7% (inactive) in [4]; 86.9% (inactive) in [5]; 109% in assay [6] (setting [16]); 86.9% in assay [6] (setting [17]). The viability in [12] is 96.5% (inactive); in assay [13] it was 99.9% (inactive). Also, the Her2 level in assay [2] was 102% (inactive). For the same compound, in assay [6] (H69AR cells + 2 uM doxorubicin), the differential viability (reversal) was -22% (inactive). The inhibition was -2.67% (inactive) in [7], -3.67% (inactive) in assay [8] and 2.57% (inactive) in assay [14]. Moreover, the growth inhibition is 8.45% (inactive) in assay [9] and 5.07% (inactive) in [10]. For the same compound, the viability increase in [11] was 0.09% (inactive). The RAM network inhibition in assay [15] was -0.62% (inactive).

As to `O=C(CSc1ccc2nnc(-c3ccccc3)n2n1)N1CCN(c2ccccc2)CC1`, the viability is 93.5% in assay [1]; 93.5% (inactive) in assay [3]; 77.9% (inactive) in assay [4]; 83.8% (inactive) in assay [5]; 93.4% in [6] (setting [16]); 83.8% in [6] (setting [17]). In addition, the values for the viability in [12] and in assay [13] were 101% (inactive) and 93.8% (inactive), respectively. For the same compound, the Her2 level in assay [2] was 114% (inactive). Further, the differential viability (reversal) in assay [6] (H69AR cells + 2 uM doxorubicin) was -9.57% (inactive). The inhibition in [7] was -0.13% (inactive); in assay [8], 7.67% (inactive); in assay [14] it was 0.38% (inactive). In addition, the growth inhibition is -0.235% (inactive) in assay [9] and 8.33% (inactive) in assay [10]. Moreover, the viability increase in assay [11] was -3.49% (inactive). Moreover, the RAM network inhibition in [15] was 0.93% (inactive).

`COc1ccc(C/C(N)=N/n2cnnc2)cc1Cl`: the viability in assay [1] is 94%; in assay [3], 94% (inactive); in assay [4], 103% (inactive); in [5], 102% (inactive); in assay [6] (setting [16]) it was 99.4%; in [6] (setting [17]), 102%. For the same compound, the viability in assay [12] is 95.7% (inactive); in assay [13], 99.8% (inactive). The Her2 level in assay [2] is 100% (inactive). For the same compound, in assay [6] (H69AR cells + 2 uM doxorubicin), the differential viability (reversal) is 2.52% (inactive). For the same compound, the inhibition in assay [7] was -2.21% (inactive); in assay [8] it was -0.83% (inactive); in [14] it was 1.04% (inactive). Further, the growth inhibition is -9.88% (inactive) in [9] and -12% (inactive) in assay [10]. In addition, in assay [11], the viability increase is -0.81% (inactive). In addition, in assay [15], the RAM network inhibition is 2.47% (inactive).

`O=P(O)(CCc1ccccc1)CN1CCCCC1`: the viability in [1] was 106%; in assay [3] it was 106% (inactive); in assay [4] it was 102% (inactive); in assay [5], 95.5% (inactive); in [6] (setting [16]), 92%; in [6] (setting [17]) it was 95.5%. Further, the viability in assay [12] was 102% (inactive); in assay [13], 98.8% (inactive). Moreover, the Her2 level in [2] is 106% (inactive). For the same compound, the differential viability (reversal) in [6] (H69AR cells + 2 uM doxorubicin) is 3.43% (inactive). Moreover, the inhibition was 7.97% (inactive) in assay [7], -1.97% (inactive) in [8] and 2% (inactive) in [14]. Moreover, the values for the growth inhibition in [9] and in [10] were -2.51% (inactive) and -11.9% (inactive), respectively. Further, the viability increase in [11] was -0.92% (inactive). Also, the RAM network inhibition in assay [15] was 1.24% (inactive).

With `C=CCc1ccccc1OCCCCN1CCCC1`, the viability in [1] is 70.5%; in assay [3], 70.5% (inactive); in assay [4], 77.1% (inactive); in [5], 83.3% (inactive); in assay [6] (setting [16]), 85.1%; in assay [6] (setting [17]), 83.3%. In addition, the results for the viability in assay [12] and in assay [13] were 77.1% (inactive) and 80.8% (inactive), respectively. Also, the Her2 level in assay [2] is 101% (inactive). The differential viability (reversal) in assay [6] (H69AR cells + 2 uM doxorubicin) is -1.74% (inactive). The results for the inhibition in [7], in assay [8] and in assay [14] were -9.05% (inactive), -1.31% (inactive) and 0.91% (inactive), respectively. Further, the growth inhibition in [9] is 7.25% (inactive); in assay [10], -3.4% (inactive). For the same compound, in assay [11], the viability increase was -7.03% (inactive). Also, in assay [15], the RAM network inhibition was 1.88% (inactive).

On to `CN1CCN(c2nc3c(c(=O)[nH]c(=O)n3C)n2CCSc2nc3ccccc3s2)CC1`, for which the viability in assay [1] was 87%; in [3], 87% (inactive); in assay [4], 98% (inactive); in assay [5], 75.2% (inactive); in assay [6] (setting [16]), 85.8%; in [6] (setting [17]) it was 75.2%. Moreover, the results for the viability in assay [12] and in [13] were 98.3% (inactive) and 91.9% (inactive), respectively. In addition, the Her2 level in assay [2] was 90.5% (inactive). Besides, the differential viability (reversal) in assay [6] (H69AR cells + 2 uM doxorubicin) is -10.6% (inactive). Besides, the inhibition in assay [7] is -0.51% (inactive); in assay [8], 1% (inactive); in assay [14], 2.66% (inactive). The figures for the growth inhibition in assay [9] and in [10] were -6.02% (inactive) and -0.85% (inactive), respectively. Besides, the viability increase in [11] was -2.32% (inactive). The RAM network inhibition in assay [15] is -1.87% (inactive).

In the case of `CCOc1cccc(OCCCCn2ccnc2)c1`, the viability in assay [1] was 87%; in assay [3], 87% (inactive); in [4] it was 97.3% (inactive); in [5], 85.4% (inactive); in assay [6] (setting [16]), 88.8%; in assay [6] (setting [17]), 85.4%. For the same compound, the values for the viability in assay [12] and in assay [13] were 49% (inactive) and 62.3% (inactive), respectively. Besides, the Her2 level in assay [2] was 75.5% (inactive). Besides, the differential viability (reversal) in [6] (H69AR cells + 2 uM doxorubicin) was -3.44% (inactive). The results for the inhibition in assay [7], in [8] and in assay [14] were 3.92% (inactive), -2.46% (inactive) and 2.19% (inactive), respectively. The growth inhibition in [9] was -3.35% (inactive); in assay [10], -16.8% (inactive). Besides, the viability increase in assay [11] is -0.4% (inactive). Besides, in assay [15], the RAM network inhibition is 1.84% (inactive).

The record behind these values is PubChem BioAssay.
